In PubChem BioAssay AID1159580 (chemical genetic matrix, 2015):
“And” between values parts separate entries of the source, which are not always exact repeats. Identical values can stand only once. In all, about 5,500 compounds went through this assay and about 2,000 (36%) were called active. Roughly 18% stayed inconclusive and do not appear here. The list shows a part of the results. Unmarked numbers belong to inactive results. No stated cut-off is given here; in the data, active means normalized growth mostly below about 0.91 (no sharp cut-off); inconclusive means no clear call, values can overlap the other calls; inactive means mostly above about 0.92.

Assay: chemical genetic growth profiling, strain panel (AID 1159580);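 further: tested at 20 µM; growth read once vehicle control cultures reached saturation at 30 °C; 1 = growth at the plate median or of vehicle wells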
Conditions: S. cerevisiae deletion strains, growth OD
[1] = locus YAL013W, strain DEP1, stronger effect = lower value
[2] = locus YMR307W, strain GAS1, stronger effect = lower value
[3] = locus YNL128W, strain TEP1, stronger effect = lower value

CC(=O)C1CC[C@H]2C3CC[C@H]4C[C@H](O)CC[C@]4(C)C3CC[C@]12C (stereo not given in full)
normalized growth [1]: 1
normalized growth (locus YAL021C, strain ccr4, stronger effect = lower value): 0.936
normalized growth (locus YAL026C, strain drs2, stronger effect = lower value): 0.849 (active)
normalized growth (locus YAL030W, strain snc1, stronger effect = lower value): 0.999
normalized growth (locus YBL061C, strain skt5, stronger effect = lower value): 1.02
normalized growth (locus YBR009C, strain hhf1, stronger effect = lower value): 1.02
normalized growth (locus YBR021W, strain FUR4, stronger effect = lower value): 0.977
normalized growth (locus YBR023C, strain chs3, stronger effect = lower value): 0.998
normalized growth (locus YBR171W, strain sec66, stronger effect = lower value): 0.998
normalized growth (locus YBR229C, strain ROT2, stronger effect = lower value): 0.995
normalized growth (locus YBR231C, strain swc5, stronger effect = lower value): 1.01
normalized growth (locus YBR279W, strain paf1, stronger effect = lower value): 0.987
normalized growth (locus YCL011C, strain gbp2, stronger effect = lower value): 0.995
normalized growth (locus YCL016C, strain dcc1, stronger effect = lower value): 0.964
normalized growth (locus YCL029C, strain bik1, stronger effect = lower value): 0.998
normalized growth (locus YCL069W, strain vba3, stronger effect = lower value): 1
normalized growth (locus YCR088W, strain abp1, stronger effect = lower value): 1
normalized growth (locus YDL005C, strain med2, stronger effect = lower value): 0.997
normalized growth (locus YDL035C, strain GPR1, stronger effect = lower value): 0.999
normalized growth (locus YDL040C, strain nat1, stronger effect = lower value): 1.01
normalized growth (locus YDL074C, strain BRE1, stronger effect = lower value): 1.01
normalized growth (locus YDL101C, strain DUN1, stronger effect = lower value): 0.982
normalized growth (locus YDL134C, strain PPH21, stronger effect = lower value): 0.975
normalized growth (locus YDL185W, strain tfp1, stronger effect = lower value): 0.989
normalized growth (locus YDL192W, strain arf1, stronger effect = lower value): 1
normalized growth (locus YDR001C, strain nth1, stronger effect = lower value): 1.01
normalized growth (locus YDR069C, strain doa4, stronger effect = lower value): 1
normalized growth (locus YDR101C, strain arx1, stronger effect = lower value): 1.01
normalized growth (locus YDR137W, strain rgp1, stronger effect = lower value): 0.763 (active)
normalized growth (locus YDR159W, strain sac3, stronger effect = lower value): 1.03
normalized growth (locus YDR162C, strain NBP2, stronger effect = lower value): 0.993
normalized growth (locus YDR195W, strain ref2): 1.02
normalized growth (locus YDR297W, strain sur2, stronger effect = lower value): 1.02
normalized growth (locus YDR318W, strain mcm21, stronger effect = lower value): 0.995
normalized growth (locus YDR334W, strain swr1, stronger effect = lower value): 1.01
normalized growth (locus YDR335W, strain msn5, stronger effect = lower value): 0.984
normalized growth (locus YDR388W, stronger effect = lower value): 0.994
normalized growth (locus YDR392W, strain spt3, stronger effect = lower value): 0.837
normalized growth (locus YDR502C, strain sam2, stronger effect = lower value): 0.971
normalized growth (locus YEL003W, strain gim4, stronger effect = lower value): 1
normalized growth (locus YEL037C, strain rad23, stronger effect = lower value): 0.994
normalized growth (locus YEL061C, strain CIN8 (second series), stronger effect = lower value): 1
normalized growth (locus YEL061C, strain CIN8, stronger effect = lower value): 1.01
normalized growth (locus YER015W, strain faa2, stronger effect = lower value): 1
normalized growth (locus YER016W, strain bim1, stronger effect = lower value): 0.998
normalized growth (locus YER110C, stronger effect = lower value): 0.981
normalized growth (locus YER111C, strain swi4, stronger effect = lower value): 0.994
normalized growth (locus YER155C, strain BEM2 (second series), stronger effect = lower value): 1.02
normalized growth (locus YER155C, strain BEM2, stronger effect = lower value): 0.992
normalized growth (locus YER167W, strain BCK2, stronger effect = lower value): 0.993
normalized growth (locus YFR010W, strain ubp6, stronger effect = lower value): 0.999
normalized growth (locus YGL078C, strain dbp3, stronger effect = lower value): 0.963
normalized growth (locus YGL086W, strain mad1, stronger effect = lower value): 0.971
normalized growth (locus YGL167C, strain pmr1, stronger effect = lower value): 1.01
normalized growth (locus YGL173C, strain kem1, stronger effect = lower value): 0.99
normalized growth (locus YGL227W, strain vid30, stronger effect = lower value): 1.01
normalized growth (locus YGL240W, strain doc1, stronger effect = lower value): 1.01
normalized growth (locus YGL248W, strain PDE1, stronger effect = lower value): 0.987
normalized growth (locus YGL253W, strain hxk2, stronger effect = lower value): 0.983
normalized growth (locus YGR078C, strain PAC10, stronger effect = lower value): 0.969
normalized growth (locus YGR135W, strain pre9, stronger effect = lower value): 0.932
normalized growth (locus YGR229C, strain SMI1, stronger effect = lower value): 1.05
normalized growth (locus YGR252W, strain gcn5, stronger effect = lower value): 0.928
normalized growth (locus YHR013C, strain ard1, stronger effect = lower value): 0.996
normalized growth (locus YHR027C, strain rpn1, stronger effect = lower value): 0.999
normalized growth (locus YHR030C, strain SLT2, stronger effect = lower value): 0.992 and 0.994
normalized growth (locus YHR079C, strain IRE1 (second series), stronger effect = lower value): 1
normalized growth (locus YHR079C, strain IRE1, stronger effect = lower value): 1
normalized growth (locus YHR094C, strain hxt1, stronger effect = lower value): 0.992
normalized growth (locus YHR129C, strain ARP1, stronger effect = lower value): 1
normalized growth (locus YHR142W, strain chs7, stronger effect = lower value): 0.957
normalized growth (locus YHR200W, strain rpn10, stronger effect = lower value): 0.984
normalized growth (locus YIL066C, strain RNR3, stronger effect = lower value): 1.01
normalized growth (locus YIL073C, strain SPO22, stronger effect = lower value): 0.962
normalized growth (locus YIL125W, strain kgd1, stronger effect = lower value): 1
normalized growth (locus YIR030C, strain dcg1, stronger effect = lower value): 0.998
normalized growth (locus YJL092W, strain hpr5, stronger effect = lower value): 1
normalized growth (locus YJL095W, strain BCK1 (second series), stronger effect = lower value): 1.01
normalized growth (locus YJL095W, strain BCK1, stronger effect = lower value): 0.936 and 0.99
normalized growth (locus YJL115W, strain asf1, stronger effect = lower value): 1
normalized growth (locus YJL129C, strain trk1, stronger effect = lower value): 1.01
normalized growth (locus YJL134W, strain LCB3, stronger effect = lower value): 1
normalized growth (locus YJL154C, strain vps35, stronger effect = lower value): 1.01
normalized growth (locus YJL164C, strain tpk1, stronger effect = lower value): 0.999
normalized growth (locus YJL166W, strain qcr8, stronger effect = lower value): 1.01
normalized growth (locus YJL168C, strain set2, stronger effect = lower value): 1
normalized growth (locus YJL187C, strain SWE1 (second series), stronger effect = lower value): 0.962
normalized growth (locus YJL187C, strain SWE1, stronger effect = lower value): 1.01
normalized growth (locus YJR043C, strain POL32, stronger effect = lower value): 1.05
normalized growth (locus YJR066W, strain TOR1, stronger effect = lower value): 0.924
normalized growth (locus YKL009W, strain mrt4, stronger effect = lower value): 0.978
normalized growth (locus YKL068W, stronger effect = lower value): 0.993
normalized growth (locus YKL085W, strain MDH1 (second series), stronger effect = lower value): 1.01
normalized growth (locus YKL085W, strain MDH1, stronger effect = lower value): 1.01
normalized growth (locus YKL160W, strain elf1, stronger effect = lower value): 0.976
normalized growth (locus YKL190W, strain CNB1, stronger effect = lower value): 1.01
normalized growth (locus YKR001C, strain vps1, stronger effect = lower value): 1.02
normalized growth (locus YKR026C, strain gcn3, stronger effect = lower value): 1
normalized growth (locus YKR091W, strain srl3, stronger effect = lower value): 1.01
normalized growth (locus YLL001W, strain dnm1, stronger effect = lower value): 1
normalized growth (locus YLL026W, stronger effect = lower value): 1.02
normalized growth (locus YLL041C, strain sdh2, stronger effect = lower value): 0.997
normalized growth (locus YLR027C, strain aat2, stronger effect = lower value): 0.983
normalized growth (locus YLR039C, strain RIC1, stronger effect = lower value): 0.797
normalized growth (locus YLR058C, strain SHM2, stronger effect = lower value): 0.991
normalized growth (locus YLR102C, strain apc9, stronger effect = lower value): 1
normalized growth (locus YLR113W, strain HOG1, stronger effect = lower value): 1.01
normalized growth (locus YLR221C, strain rsa3, stronger effect = lower value): 1.03
normalized growth (locus YLR258W, strain gsy2, stronger effect = lower value): 0.964
normalized growth (locus YLR262C, strain YPT6 (second series), stronger effect = lower value): 0.778 (active)
normalized growth (locus YLR268W, strain sec22, stronger effect = lower value): 0.977
normalized growth (locus YLR320W, strain mms22, stronger effect = lower value): 0.98
normalized growth (locus YLR330W, strain CHS5, stronger effect = lower value): 1
normalized growth (locus YLR342W, strain FKS1 (second series), stronger effect = lower value): 0.997
normalized growth (locus YLR342W, strain FKS1, stronger effect = lower value): 1.01
normalized growth (locus YLR357W, strain rsc2, stronger effect = lower value): 0.994
normalized growth (locus YLR370C, strain arc18, stronger effect = lower value): 0.999
normalized growth (locus YLR371W, strain rom2, stronger effect = lower value): 1
normalized growth (locus YLR384C, strain iki3, stronger effect = lower value): 0.977
normalized growth (locus YLR418C, strain cdc73, stronger effect = lower value): 0.993
normalized growth (locus YML016C, strain PPZ1, stronger effect = lower value): 0.994
normalized growth (locus YML032C, strain rad52, stronger effect = lower value): 0.969
normalized growth (locus YML120C, strain ndi1, stronger effect = lower value): 1.02
normalized growth (locus YML124C, strain tub3, stronger effect = lower value): 0.996
normalized growth (locus YMR058W, strain fet3, stronger effect = lower value): 1.01
normalized growth (locus YMR078C, strain ctf18, stronger effect = lower value): 0.988
normalized growth (locus YMR125W, strain sto1, stronger effect = lower value): 0.998
normalized growth (locus YMR129W, stronger effect = lower value): 1
normalized growth (locus YMR205C, strain PFK2, stronger effect = lower value): 1
normalized growth (locus YMR223W, strain ubp8, stronger effect = lower value): 0.977
normalized growth (locus YMR231W, strain pep5, stronger effect = lower value): 1.01
normalized growth [2]: 1.11
normalized growth (locus YNL067W, strain RPL9B, stronger effect = lower value): 0.967
normalized growth (locus YNL071W, strain lat1, stronger effect = lower value): 0.995
normalized growth [3]: 0.993
normalized growth (locus YNL153C, strain GIM3, stronger effect = lower value): 0.985
normalized growth (locus YNL183C, strain NPR1, stronger effect = lower value): 0.959
normalized growth (locus YNL209W, strain ssb2, stronger effect = lower value): 0.987
normalized growth (locus YNL233W, strain BNI4, stronger effect = lower value): 0.992
normalized growth (locus YNL248C, strain rpa49, stronger effect = lower value): 0.939
normalized growth (locus YNL250W, strain rad50, stronger effect = lower value): 0.946
normalized growth (locus YNL271C, strain bni1, stronger effect = lower value): 0.986
normalized growth (locus YNL298W, strain CLA4, stronger effect = lower value): 0.993
normalized growth (locus YNL307C, strain MCK1, stronger effect = lower value): 1.01
normalized growth (locus YNL322C, strain KRE1 (second series), stronger effect = lower value): 1.01
normalized growth (locus YNR049C, strain mso1, stronger effect = lower value): 1.01
normalized growth (locus YNR052C, strain pop2, stronger effect = lower value): 0.943
normalized growth (locus YOL012C, strain htz1): 0.983
normalized growth (locus YOL147C, strain pex11, stronger effect = lower value): 0.994
normalized growth (locus YOR001W, strain rrp6, stronger effect = lower value): 0.994
normalized growth (locus YOR061W, strain CKA2, stronger effect = lower value): 1.01
normalized growth (locus YOR069W, strain VPS5, stronger effect = lower value): 0.988
normalized growth (locus YOR070C, strain gyp1, stronger effect = lower value): 0.991
normalized growth (locus YOR080W, strain dia2, stronger effect = lower value): 1.01
normalized growth (locus YOR083W, strain WHI5, stronger effect = lower value): 0.984
normalized growth (locus YOR106W, strain vam3, stronger effect = lower value): 0.995
normalized growth (locus YOR136W, strain idh2, stronger effect = lower value): 0.992
normalized growth (locus YOR144C, strain elg1, stronger effect = lower value): 0.998
normalized growth (locus YOR184W, strain ser1, stronger effect = lower value): 0.981
normalized growth (locus YOR231W, strain MKK1, stronger effect = lower value): 0.996
normalized growth (locus YOR265W, strain rbl2, stronger effect = lower value): 0.993
normalized growth (locus YOR270C, strain vph1, stronger effect = lower value): 0.949
normalized growth (locus YOR290C, strain snf2, stronger effect = lower value): 0.951
normalized growth (locus YOR316C, strain cot1, stronger effect = lower value): 1
normalized growth (locus YPL051W, strain arl3, stronger effect = lower value): 0.986
normalized growth (locus YPL078C, strain atp4, stronger effect = lower value): 0.976
normalized growth (locus YPL106C, strain sse1, stronger effect = lower value): 1.04
normalized growth (locus YPL240C, strain hsp82, stronger effect = lower value): 1.02
normalized growth (locus YPL256C, strain CLN2, stronger effect = lower value): 1.01
normalized growth (locus YPR119W, strain clb2, stronger effect = lower value): 0.997
normalized growth (locus YPR141C, strain kar3, stronger effect = lower value): 0.99
normalized growth (locus YPR163C, strain tif3, stronger effect = lower value): 0.99
normalized growth (locus YPR167C, strain met16, stronger effect = lower value): 0.995
normalized growth (strain wtn01, stronger effect = lower value): 0.987

C[C@]12CC[C@H]3[C@@H](CCC4C[C@H](O)CC[C@@]43C)[C@@H]1CC[C@@H]2O (stereo not given in full)
normalized growth [1]: 0.946
normalized growth (locus YAL040C, strain CLN3, stronger effect = lower value): 1.02
normalized growth (locus YCL061C, strain MRC1 (second series), stronger effect = lower value): 1
normalized growth (locus YDR363W, strain ESC2, stronger effect = lower value): 0.987
normalized growth (locus YER002W, strain NOP16, stronger effect = lower value): 1
normalized growth (locus YJR075W, strain HOC1, stronger effect = lower value): 1.06
normalized growth (locus YMR263W, strain SAP30, stronger effect = lower value): 1.03
normalized growth [2]: 0.977
normalized growth [3]: 1.03
normalized growth (locus YNL175C, strain NOP13, stronger effect = lower value): 1.02
normalized growth (locus YNL197C, strain WHI3, stronger effect = lower value): 0.964
normalized growth (locus YNL224C, strain SQS1, stronger effect = lower value): 1.01
normalized growth (locus YNL322C, strain KRE1, stronger effect = lower value): 1.02
normalized growth (locus YOR083W, strain WHI5 (second series), stronger effect = lower value): 0.966
normalized growth (locus YPL055C, strain LGE1, stronger effect = lower value): 1.03
normalized growth (locus YPL241C, strain CIN2, stronger effect = lower value): 1.03
